Results: ChEMBL document CHEMBL1961873, “Compounds: GSK PKIS; Assays: Nanosyn kinase panel” (2012)

Tests used:
[1] = molecular target: Tyrosine-protein kinase receptor UFO (Homo sapiens) (UniProt P30530); settings: at 1 µM
[2] = molecular target: Tyrosine-protein kinase Blk (Homo sapiens) (UniProt P51451); settings: at 0.1 µM
[3] = molecular target: Tyrosine-protein kinase Blk (Homo sapiens) (UniProt P51451); settings: at 1 µM
[4] = molecular target: T1, Cytoplasmic tyrosine-protein kinase BMX (Homo sapiens) (UniProt P51813); settings: at 0.1 µM
T1 sequence (whole entry): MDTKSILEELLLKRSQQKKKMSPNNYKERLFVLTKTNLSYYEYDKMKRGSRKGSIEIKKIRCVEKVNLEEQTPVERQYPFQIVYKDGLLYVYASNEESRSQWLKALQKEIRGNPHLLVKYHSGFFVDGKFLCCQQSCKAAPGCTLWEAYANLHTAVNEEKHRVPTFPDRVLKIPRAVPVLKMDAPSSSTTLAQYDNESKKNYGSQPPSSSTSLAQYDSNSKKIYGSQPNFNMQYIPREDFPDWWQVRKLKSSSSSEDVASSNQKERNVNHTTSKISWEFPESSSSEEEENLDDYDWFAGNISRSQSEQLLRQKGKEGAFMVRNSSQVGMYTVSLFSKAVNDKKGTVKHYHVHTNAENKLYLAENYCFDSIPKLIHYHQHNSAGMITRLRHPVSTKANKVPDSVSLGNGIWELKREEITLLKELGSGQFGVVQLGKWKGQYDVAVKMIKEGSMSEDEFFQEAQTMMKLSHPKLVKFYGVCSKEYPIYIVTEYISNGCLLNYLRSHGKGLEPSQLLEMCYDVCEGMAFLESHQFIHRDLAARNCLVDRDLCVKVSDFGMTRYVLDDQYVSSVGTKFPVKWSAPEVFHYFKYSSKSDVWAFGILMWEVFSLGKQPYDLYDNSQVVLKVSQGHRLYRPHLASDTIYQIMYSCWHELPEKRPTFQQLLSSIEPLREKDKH

[5] = molecular target: T1, Cytoplasmic tyrosine-protein kinase BMX (Homo sapiens); settings: at 1 µM
[6] = molecular target: Protein-tyrosine kinase 6 (Homo sapiens) (UniProt Q13882); settings: at 0.1 µM
[7] = molecular target: Protein-tyrosine kinase 6 (Homo sapiens) (UniProt Q13882); settings: at 1 µM
[8] = molecular target: Tyrosine-protein kinase BTK (Homo sapiens) (UniProt Q06187); settings: at 0.1 µM
[9] = molecular target: Tyrosine-protein kinase BTK (Homo sapiens) (UniProt Q06187); settings: at 1 µM
[10] = molecular target: Tyrosine-protein kinase CSK (Homo sapiens) (UniProt P41240); settings: at 0.1 µM
[11] = molecular target: Tyrosine-protein kinase CSK (Homo sapiens) (UniProt P41240); settings: at 1 µM
[12] = molecular target: T2, Discoidin domain-containing receptor 2 (Homo sapiens) (UniProt Q16832); settings: at 0.1 µM
T2 sequence (whole entry): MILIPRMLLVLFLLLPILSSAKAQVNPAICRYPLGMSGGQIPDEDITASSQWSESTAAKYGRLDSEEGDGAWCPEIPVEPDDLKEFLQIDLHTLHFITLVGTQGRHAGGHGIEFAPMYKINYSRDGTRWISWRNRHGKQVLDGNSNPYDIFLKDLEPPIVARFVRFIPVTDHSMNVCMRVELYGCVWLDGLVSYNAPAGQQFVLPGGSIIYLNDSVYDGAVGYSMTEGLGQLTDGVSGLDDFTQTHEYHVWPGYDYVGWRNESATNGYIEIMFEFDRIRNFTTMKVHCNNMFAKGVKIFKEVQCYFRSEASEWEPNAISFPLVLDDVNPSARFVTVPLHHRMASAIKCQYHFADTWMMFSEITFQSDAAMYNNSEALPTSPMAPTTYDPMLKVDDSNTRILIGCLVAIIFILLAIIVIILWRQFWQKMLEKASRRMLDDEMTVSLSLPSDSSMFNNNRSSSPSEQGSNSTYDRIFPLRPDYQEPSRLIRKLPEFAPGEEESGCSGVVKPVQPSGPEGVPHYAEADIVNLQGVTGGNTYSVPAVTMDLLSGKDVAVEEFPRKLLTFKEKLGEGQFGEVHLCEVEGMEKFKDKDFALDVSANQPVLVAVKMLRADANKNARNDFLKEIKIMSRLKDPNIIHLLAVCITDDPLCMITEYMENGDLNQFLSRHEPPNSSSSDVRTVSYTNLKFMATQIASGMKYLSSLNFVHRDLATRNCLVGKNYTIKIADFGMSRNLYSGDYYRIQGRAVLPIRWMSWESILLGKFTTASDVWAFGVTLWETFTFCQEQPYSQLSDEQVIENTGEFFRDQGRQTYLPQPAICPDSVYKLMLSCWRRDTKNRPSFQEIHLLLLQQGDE

[13] = molecular target: T2, Discoidin domain-containing receptor 2 (Homo sapiens); settings: at 1 µM
[14] = molecular target: Epidermal growth factor receptor (Homo sapiens) (UniProt P00533); settings: at 0.1 µM
[15] = molecular target: Epidermal growth factor receptor (Homo sapiens) (UniProt P00533); settings: at 1 µM
[16] = system: Epidermal growth factor receptor (Homo sapiens), P00533 [L858R]; settings: at 0.1 µM
[17] = system: Epidermal growth factor receptor (Homo sapiens), P00533 [L858R]; settings: at 1 µM
[18] = system: Epidermal growth factor receptor (Homo sapiens), P00533 [L861Q]; settings: at 0.1 µM
[19] = system: Epidermal growth factor receptor (Homo sapiens), P00533 [L861Q]; settings: at 1 µM
[20] = system: Epidermal growth factor receptor (Homo sapiens), P00533 [T790M]; settings: at 0.1 µM

Sequence of Tyrosine-protein kinase Blk (Homo sapiens) (P51451 2-505 limits assumed): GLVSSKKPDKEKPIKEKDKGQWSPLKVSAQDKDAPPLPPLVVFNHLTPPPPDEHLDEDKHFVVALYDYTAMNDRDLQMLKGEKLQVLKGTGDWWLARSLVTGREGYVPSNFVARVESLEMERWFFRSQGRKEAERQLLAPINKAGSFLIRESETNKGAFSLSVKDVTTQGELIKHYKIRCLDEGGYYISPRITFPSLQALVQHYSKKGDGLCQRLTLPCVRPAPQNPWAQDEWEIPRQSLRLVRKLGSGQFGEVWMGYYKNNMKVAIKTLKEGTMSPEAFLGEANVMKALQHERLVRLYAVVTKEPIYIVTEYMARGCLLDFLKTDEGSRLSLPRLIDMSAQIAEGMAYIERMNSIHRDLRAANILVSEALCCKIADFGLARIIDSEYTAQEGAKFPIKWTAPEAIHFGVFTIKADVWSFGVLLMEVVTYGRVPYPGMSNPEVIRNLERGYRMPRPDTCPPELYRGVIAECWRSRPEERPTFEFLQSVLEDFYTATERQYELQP
Sequence of Tyrosine-protein kinase CSK (Homo sapiens) (P41240 2-450 limits assumed): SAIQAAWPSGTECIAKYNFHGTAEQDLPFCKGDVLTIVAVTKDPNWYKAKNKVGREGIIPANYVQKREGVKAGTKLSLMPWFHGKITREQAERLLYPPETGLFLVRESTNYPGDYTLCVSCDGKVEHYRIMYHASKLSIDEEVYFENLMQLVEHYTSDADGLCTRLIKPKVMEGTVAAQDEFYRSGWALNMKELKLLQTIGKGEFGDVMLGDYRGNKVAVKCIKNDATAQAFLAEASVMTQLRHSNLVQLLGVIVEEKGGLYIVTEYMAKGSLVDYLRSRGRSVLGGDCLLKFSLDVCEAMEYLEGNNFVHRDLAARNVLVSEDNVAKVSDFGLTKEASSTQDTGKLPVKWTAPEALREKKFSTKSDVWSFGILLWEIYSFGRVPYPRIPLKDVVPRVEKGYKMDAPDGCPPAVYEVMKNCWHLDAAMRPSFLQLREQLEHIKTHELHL
Sequence of Epidermal growth factor receptor (Homo sapiens), P00533 [L861Q] (P00533 whole entry L861Q): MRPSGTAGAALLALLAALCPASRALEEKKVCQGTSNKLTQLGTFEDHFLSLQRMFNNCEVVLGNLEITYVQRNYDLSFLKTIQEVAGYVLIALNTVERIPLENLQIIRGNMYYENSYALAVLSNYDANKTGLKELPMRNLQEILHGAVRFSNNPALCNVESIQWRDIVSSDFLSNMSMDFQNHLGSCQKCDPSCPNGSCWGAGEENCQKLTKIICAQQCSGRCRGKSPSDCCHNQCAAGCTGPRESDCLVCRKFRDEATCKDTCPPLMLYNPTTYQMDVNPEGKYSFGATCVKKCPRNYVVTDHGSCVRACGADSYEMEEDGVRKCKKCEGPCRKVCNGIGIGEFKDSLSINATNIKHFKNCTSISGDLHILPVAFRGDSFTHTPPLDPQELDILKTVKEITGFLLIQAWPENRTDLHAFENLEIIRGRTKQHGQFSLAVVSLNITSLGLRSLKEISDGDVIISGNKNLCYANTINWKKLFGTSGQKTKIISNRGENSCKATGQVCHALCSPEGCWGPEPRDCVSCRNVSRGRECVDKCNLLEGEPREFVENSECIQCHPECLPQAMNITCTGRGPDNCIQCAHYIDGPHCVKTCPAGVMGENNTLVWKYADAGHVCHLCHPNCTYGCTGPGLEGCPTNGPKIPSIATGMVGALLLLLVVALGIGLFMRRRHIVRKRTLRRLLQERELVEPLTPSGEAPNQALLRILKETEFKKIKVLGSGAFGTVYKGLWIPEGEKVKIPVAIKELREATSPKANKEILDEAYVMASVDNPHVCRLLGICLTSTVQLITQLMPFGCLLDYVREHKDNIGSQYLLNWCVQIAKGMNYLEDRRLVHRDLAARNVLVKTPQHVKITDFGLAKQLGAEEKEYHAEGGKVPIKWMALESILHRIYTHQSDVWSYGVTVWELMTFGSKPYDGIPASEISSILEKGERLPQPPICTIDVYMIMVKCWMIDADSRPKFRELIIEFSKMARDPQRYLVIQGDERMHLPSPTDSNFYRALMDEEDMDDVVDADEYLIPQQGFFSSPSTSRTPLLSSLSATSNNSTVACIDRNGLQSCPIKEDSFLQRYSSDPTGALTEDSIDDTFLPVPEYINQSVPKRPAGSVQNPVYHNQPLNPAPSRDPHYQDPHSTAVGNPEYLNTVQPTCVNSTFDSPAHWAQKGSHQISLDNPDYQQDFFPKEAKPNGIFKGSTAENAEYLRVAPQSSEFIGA
Sequence of Protein-tyrosine kinase 6 (Homo sapiens) (Q13882 whole entry, looked up): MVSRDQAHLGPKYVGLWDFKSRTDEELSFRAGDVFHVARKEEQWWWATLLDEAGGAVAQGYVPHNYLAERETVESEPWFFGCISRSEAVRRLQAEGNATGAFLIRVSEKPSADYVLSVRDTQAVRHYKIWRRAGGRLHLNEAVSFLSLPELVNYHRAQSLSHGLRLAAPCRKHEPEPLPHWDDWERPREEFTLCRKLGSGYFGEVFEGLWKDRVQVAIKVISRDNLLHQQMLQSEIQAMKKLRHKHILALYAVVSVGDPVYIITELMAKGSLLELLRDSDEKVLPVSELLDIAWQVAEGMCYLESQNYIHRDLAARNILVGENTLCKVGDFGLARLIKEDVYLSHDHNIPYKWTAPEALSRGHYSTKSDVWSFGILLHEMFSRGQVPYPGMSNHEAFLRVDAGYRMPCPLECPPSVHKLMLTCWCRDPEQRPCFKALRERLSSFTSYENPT
Sequence of Epidermal growth factor receptor (Homo sapiens) (P00533 whole entry): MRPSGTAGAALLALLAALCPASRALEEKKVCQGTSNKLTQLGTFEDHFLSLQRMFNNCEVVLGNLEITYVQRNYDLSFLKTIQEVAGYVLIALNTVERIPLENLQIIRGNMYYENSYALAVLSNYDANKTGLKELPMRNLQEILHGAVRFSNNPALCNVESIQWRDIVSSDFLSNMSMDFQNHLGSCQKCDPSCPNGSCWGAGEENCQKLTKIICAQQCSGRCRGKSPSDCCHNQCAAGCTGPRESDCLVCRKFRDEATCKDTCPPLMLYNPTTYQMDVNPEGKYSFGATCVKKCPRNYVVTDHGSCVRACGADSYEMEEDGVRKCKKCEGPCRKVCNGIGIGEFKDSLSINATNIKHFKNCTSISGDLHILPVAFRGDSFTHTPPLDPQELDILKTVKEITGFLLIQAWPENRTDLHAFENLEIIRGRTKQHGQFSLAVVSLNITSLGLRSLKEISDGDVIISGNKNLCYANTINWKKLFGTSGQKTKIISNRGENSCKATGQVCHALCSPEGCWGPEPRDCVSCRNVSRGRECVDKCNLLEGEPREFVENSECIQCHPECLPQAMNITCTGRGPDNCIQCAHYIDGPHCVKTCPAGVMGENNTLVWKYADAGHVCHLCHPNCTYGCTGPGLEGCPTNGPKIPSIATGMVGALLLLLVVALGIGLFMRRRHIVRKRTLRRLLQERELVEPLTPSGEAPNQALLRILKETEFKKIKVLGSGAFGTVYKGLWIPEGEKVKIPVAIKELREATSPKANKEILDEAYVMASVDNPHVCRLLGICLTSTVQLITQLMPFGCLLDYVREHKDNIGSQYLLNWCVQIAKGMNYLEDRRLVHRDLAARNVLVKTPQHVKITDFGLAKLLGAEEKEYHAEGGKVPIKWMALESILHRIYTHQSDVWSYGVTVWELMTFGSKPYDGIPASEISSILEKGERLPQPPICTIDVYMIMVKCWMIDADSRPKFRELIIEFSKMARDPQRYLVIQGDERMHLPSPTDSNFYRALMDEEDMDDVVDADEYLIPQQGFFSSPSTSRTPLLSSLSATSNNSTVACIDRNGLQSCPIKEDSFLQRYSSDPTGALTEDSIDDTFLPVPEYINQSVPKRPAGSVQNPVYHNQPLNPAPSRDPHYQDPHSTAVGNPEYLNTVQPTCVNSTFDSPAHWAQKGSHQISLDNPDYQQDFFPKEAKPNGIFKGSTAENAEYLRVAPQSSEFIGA
Sequence of Tyrosine-protein kinase BTK (Homo sapiens) (Q06187 whole entry): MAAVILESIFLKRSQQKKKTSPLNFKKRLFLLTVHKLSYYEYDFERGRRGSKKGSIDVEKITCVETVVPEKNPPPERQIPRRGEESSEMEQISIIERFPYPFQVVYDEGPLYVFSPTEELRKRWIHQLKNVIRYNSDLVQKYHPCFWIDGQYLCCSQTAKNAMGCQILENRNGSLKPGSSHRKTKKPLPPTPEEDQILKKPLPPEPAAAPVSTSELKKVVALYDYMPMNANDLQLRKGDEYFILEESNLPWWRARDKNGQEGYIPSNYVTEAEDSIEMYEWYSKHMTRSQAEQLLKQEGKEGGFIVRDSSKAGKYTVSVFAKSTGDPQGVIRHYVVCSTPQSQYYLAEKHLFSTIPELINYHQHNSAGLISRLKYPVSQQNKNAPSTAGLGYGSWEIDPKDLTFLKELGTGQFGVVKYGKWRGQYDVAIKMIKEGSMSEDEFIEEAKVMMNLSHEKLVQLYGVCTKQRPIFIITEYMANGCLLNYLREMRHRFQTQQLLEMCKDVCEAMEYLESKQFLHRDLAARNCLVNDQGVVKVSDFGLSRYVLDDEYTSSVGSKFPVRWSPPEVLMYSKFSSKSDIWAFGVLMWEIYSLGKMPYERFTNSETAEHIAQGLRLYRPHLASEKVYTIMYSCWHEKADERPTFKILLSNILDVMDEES

Row | SMILES | inhibition [1] [%] | inhibition [2] [%] | inhibition [3] [%] | inhibition [4] [%] | inhibition [5] [%] | inhibition [6] [%] | inhibition [7] [%] | inhibition [8] [%] | inhibition [9] [%] | inhibition [10] [%] | inhibition [11] [%] | inhibition [12] [%] | inhibition [13] [%] | inhibition [14] [%] | inhibition [15] [%] | inhibition [16] [%] | inhibition [17] [%] | inhibition [18] [%] | inhibition [19] [%] | inhibition [20] [%]
1 | NS(=O)(=O)c1ccc(N/N=C2\C(=O)Nc3cccc(CCc4ccncc4)c32)cc1 | 0.32 | 4.33 | 10.4 | 3.67 | 4.79 | -0.69 | -1.07 | 0.17 | 0.16 | 1.04 | 0.36 | 1.26 | 1.42 | 4.28 | 6.81 | -0.53 | 3.04 | -0.31 | 0.15 | 0.27
2 | FC(F)(F)CNc1nccc(-c2cnn3ncccc23)n1 | -3.11 | 1.37 | 2.35 | 4.12 | 2.03 | -1.25 | 3.34 | 0.18 | 0.42 | 2.81 | 0.56 | 1.12 | 0.22 | 1.39 | 6.21 | 2.83 | 0.26 | 0.58 | 0.31 | -0.49
3 | CS(=O)(=O)Nc1ccc(-c2cc(-c3ccccc3)cc(C(N)=O)c2N)cc1 | -0.04 | 0 | 4.17 | 1.21 | 0.72 | 0.76 | 3.55 | -2.25 | -2.03 | 1.18 | 1.29 | -0.17 | 1.14 | 11.5 | 17.2 | 1.51 | 1.89 | 0.77 | 5.17 | -0.83
4 | COc1cc(N2CCN(C(C)C)CC2)ccc1Nc1nc(Nc2cccc3ncccc23)c2cc[nH]c2n1 | 5.43 | 0.1 | 2.64 | 5.26 | -0.89 | -1.05 | -2.93 | -0.29 | -0.05 | -1.28 | -2.41 | 4.81 | 8.24 | 1.36 | 2.64 | -1.25 | 3.3 | -0.92 | 0.99 | -1.02
5 | CCS(=O)(=O)c1ccc(OC)c(Nc2ncc(-c3cccc(F)c3)o2)c1 | -5.62 | 21.3 | 73.8 | 1.13 | 33 | 9.28 | 29.8 | 3.65 | 28.6 | 7.64 | 17.9 | 5.27 | 28.3 | 3.05 | 9.19 | 9.54 | 20.1 | 4.09 | 8.2 | 3.64
6 | NC(=O)c1ccc2c(-c3ccnc(NCCCO)n3)c(-c3ccc(F)cc3)nn2c1 | 0.42 | 2.21 | 6.11 | 1.45 | 9.25 | 6.4 | 17.1 | 0.41 | 0.35 | 6.17 | 7.7 | 4.1 | 22.4 | 1.88 | 17.3 | 10.1 | 50.6 | 4.58 | 16.6 | 2.86
7 | NS(=O)(=O)c1ccc(N/N=C2\C(=O)Nc3ccc(C(=O)NCc4ccncc4)cc32)cc1 | -5.22 | 2.64 | 13.4 | -3.52 | 4.33 | 1.97 | 4.41 | 0.85 | 0.4 | 2.94 | 7.78 | -0.45 | 3.57 | -0.63 | 5.5 | 6.1 | 4.21 | 4.5 | 4.52 | 2.35
8 | O=C(O[C@H]1CN[C@H](C#Cc2cc3ncnc(Nc4ccc(OCc5cccc(F)c5)c(Cl)c4)c3s2)C1)N1CCOCC1 | -9.27 | 3.99 | 1.91 | -1.21 | 3.25 | 5.25 | 9.3 | 0.42 | -0.33 | 7.67 | 7.44 | 1 | 2.47 | 77.1 | 77.1 | 40.9 | 87 | 42.8 | 75.2 | 5.1
9 | O=C(O[C@H]1CN[C@H](C#Cc2cc3ncnc(Nc4ccc5c(ccn5Cc5cc(F)ccc5F)c4)c3s2)C1)N1CCOCC1 | -5.54 | 2.36 | 8.13 | 4.47 | 4.96 | 3.43 | 4.9 | 0.02 | 2.23 | 3.21 | 2.68 | 2.04 | 2.8 | 65.5 | 76.4 | 11.2 | 53.6 | 22.6 | 39 | 20
10 | N#Cc1cccc(Nc2ncc(-c3ccccc3)o2)c1 | -1.77 | 2.28 | 5.45 | 5.35 | 3.56 | 3.51 | 3.45 | 1.01 | -0.7 | 2.15 | 5.14 | 2.3 | 2.59 | -0.19 | 2.05 | 2.09 | 2.9 | 3.59 | 2.98 | 1.65
11 | CNC(=O)c1ncccc1Nc1nc(Nc2cc3c(cc2OC)CCCN3C(=O)CN(C)C)nc2[nH]ccc12 | 53.5 | 2.8 | 7.25 | 3.62 | 4.96 | 4 | 6.37 | 0.46 | 1.22 | 2.99 | 2.18 | 2.33 | 3.8 | 1.65 | 7.76 | 4.57 | 22.4 | 4.79 | 7.78 | 13.2
12 | Cc1c2ccc(N(C)c3ccnc(Nc4cccc(S(N)(=O)=O)c4)n3)cc2nn1C | 1.26 | 5.04 | 56.5 | -1.19 | 17 | 13.8 | 51.2 | -2.88 | 1.31 | 5.79 | 19 | 11.4 | 65 | -3.87 | 0.64 | 3.16 | 11.9 | 5.08 | 3.69 | 3.44
13 | CCCNc1cccc(-n2ncc3c(N/N=C/c4ccncc4)ncnc32)c1 | 13.2 | 14.2 | 62.9 | 1.67 | 13.4 | 8.53 | 51 | 1.43 | 4.2 | 2.59 | 12.1 | 1.93 | 7.68 | 3.46 | 33.5 | 14 | 71.8 | 2.74 | 31.4 | -0.43
